Assay outcomes (PubChem)
HPGD inh – blocks human HPGD enzyme activity; Potency, µM, for the others: top-dose activity change, negative = inhibition, hits mostly inhibitors; 4.3% of 150,000 active; purified HPGD, NADH fluorescence kinetic, PGE2 substrate; AID 894; P15428; further: potency means the concentration at half of the fitted maximal effect
Target sequence (P15428 whole entry, looked up): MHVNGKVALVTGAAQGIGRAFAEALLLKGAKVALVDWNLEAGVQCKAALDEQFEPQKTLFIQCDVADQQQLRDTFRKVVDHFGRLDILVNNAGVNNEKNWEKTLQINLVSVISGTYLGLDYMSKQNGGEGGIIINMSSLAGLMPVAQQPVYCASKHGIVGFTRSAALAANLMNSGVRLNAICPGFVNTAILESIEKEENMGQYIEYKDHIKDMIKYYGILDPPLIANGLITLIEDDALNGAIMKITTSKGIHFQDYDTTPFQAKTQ
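NADH formation kinetics: reaction with 30 uM PGE2 and 1 mM NAD+ (final), 20 nM enzyme, Tris-HCl pH 8 with Tween 20, after 15 min compound preincubation at room temperature. Fluorescence change, last versus first of five reads.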
ALDH1A1 block – ALDH1A1 (human) enzyme inhibition; AID 1030; Potency, µM (highest dose often 75.3 µM), without a hit: top-dose activity, negative = inhibition, actives largely listed as inhibitors; 7.3% of 220,000 active; Purified ALDH1A1, NADH fluorescence, propionaldehyde substrate;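 further: potency means the concentration at half of the fitted maximal effect; plate controls were no enzyme wells and a reference inhibitor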
IMPase inh – IMPase inhibition in cells; AID 901; 120,000 tested, under 10 active; inhibition (IP1 accumulation), % at 46.1 µM; CHO-M1 cells, IP1 accumulation, HTRF TR-FRET ratio; P97697; active means well fitted curve in the direction sought with a large enough effect in the signal ratio, not every such curve was filed as active; inconclusive means small, poorly fitted or top-dose-only effect, or a change in a side signal; inactive means no such curve, though single readings can be large or run the other way; the % refers to the signal ratio;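 further: cells stimulated with carbachol in lithium chloride buffer; plate controls were DMSO basal wells for no effect and reference inhibitor wells for full effect; higher means more IMPase inhibition seen as more IP1 and lower FRET ratio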
Target sequence (P97697 whole entry, looked up): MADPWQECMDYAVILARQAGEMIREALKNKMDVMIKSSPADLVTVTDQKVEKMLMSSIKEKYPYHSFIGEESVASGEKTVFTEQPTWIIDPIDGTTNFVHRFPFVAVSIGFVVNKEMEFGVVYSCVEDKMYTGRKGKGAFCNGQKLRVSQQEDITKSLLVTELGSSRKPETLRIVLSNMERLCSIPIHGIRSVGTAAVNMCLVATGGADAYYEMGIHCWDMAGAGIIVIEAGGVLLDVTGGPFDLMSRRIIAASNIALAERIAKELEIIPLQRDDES
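Elevated IP1 in lysates lowers TR-FRET signal (665/620 ratio and 620 channel reported). Cells were CHO-M1, given carbachol (50 uM as added) plus 50mM LiCl, pH 7.4, 30 min, 37C; compounds titrated up to 46 uM; AC50 by Hill equation.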
An asterisk follows results filed as active; ? = inconclusive; nt = no result given; [ ] = remark or other dose. Compounds with a hit are over-represented: about 9% of the library has one in this group of screens. Unless noted, the call rests on the fitted dose curve; in most records, active means well fitted inhibition curve with a large enough effect (not every such curve was filed as active); inconclusive means small, poorly fitted or top-dose-only effect, or another doubt; inactive means no such curve, though single readings can be large or run the other way. Unless noted, on the % scale 0 is the no-effect control and ±100 the full control effect.

SMILES	HPGD inh	ALDH1A1 block	IMPase inh
CN(Cc1ccco1)C(=O)Cn1nc(-c2ccc(Cl)cc2)ccc1=O	nt	1.2%	nt
CC1=C(/C=C/C(C)=C\C=C\C(C)=C\C(=O)O)C(C)(C)CCC1	-11.3%	4.2%	nt
CCC(Sc1nnc2c3ccccc3n(CC)c2n1)C(=O)Nc1sc2c(c1C#N)CCCC2 (stereo unspecified)	-28.5%	17.8µM*	6.9
CCCCCCSC1=C(C#N)C(c2ccc(C)o2)CC(=O)N1 (stereo unspecified)	31.6µM*	7.94µM*	9.0
Cc1ccc(-n2nnnc2SC(C)C(N)=O)c(C)c1 (stereo unspecified)	-2.2%	-2.2%	-2.8
CCOC(=O)/C=C1\CC(=O)Nc2cc(C)c(C)cc2N1	50.8%	-2.4%	-3.3
CCOC(=O)CSc1nnc(CNc2ccc(Cl)cc2)n1-c1ccccc1	-11.4%	10µM*	9.4
COc1ccc(C(C[N+](=O)[O-])C2(c3ccc(OC)c(OC)c3)C(=O)c3ccccc3C2=O)cc1 (stereo unspecified)	-3.1%	?	nt
COC(=O)c1c(NC(=O)CSc2ncnc3c2cnn3-c2ccccc2Cl)sc2c1CCCC2	-15.7%	?	-0.8
CC(c1ccc(F)cc1)n1c(-c2ccc3ccccc3n2)n[nH]c1=S (stereo unspecified)	-26.9%	?	-21.5
COc1ccc(-c2nc(-c3cccc(C)c3)[nH]c(=O)c2C#N)cc1	?	?	-4.6
CC1(C)C2CC=C(/C=N/NC(=O)c3ccccc3Br)C1C2 (stereo unspecified)	-7.0%	16.2%	-0.1
O=C1CSC(=S)N1/N=C/c1ccc(Cl)c([N+](=O)[O-])c1	nt	31.6µM*	nt
O=C(COC(=O)c1cnccn1)NCc1ccc(Cl)cc1	nt	-11.7%	nt
FC(F)(F)c1cc(NC(=S)Nc2ccc3ccccc3c2)cc(C(F)(F)F)c1	-21.1%	-1.8%	nt
CCOC(=O)CCN1C(=O)[C@H]2[C@H]3[C@H](O)[C@H](O)C/C(=N/O[C@@H]4O[C@@H](COC(C)=O)[C@@H](OC(C)=O)[C@@H](OC(C)=O)[C@H]4OC(C)=O)[C@H]3CC[C@@H]2C1=O	nt	-0.4%[13.5 µM]	nt
Cn1c(SCc2n[nH]c(=S)o2)nnc1-c1ccccc1	-7.4%	0.5%	nt
CC(=O)[C@@H]1[C@@H](C(=O)c2ccc(C)cc2)[C@]2(C(=O)Nc3ccccc32)[C@H]2C=Cc3cc(F)ccc3N12	-3.2%	?	nt
Oc1ccc(Br)cc1/C=N/Nc1nc(N2CCCCC2)nc(N2CCOCC2)n1	nt	4.9%	nt
CS(=O)(=O)N1CCN(C(=S)NCc2ccc(F)cc2)CC1	-0.2%	17.4%	nt
Cc1cccc(-c2nnc(SCC(=O)N3CCCCC3)o2)c1	nt	nt	2.2
COc1cccc(C2/C(=C(\O)c3ccc(OC)c(OC)c3)C(=O)C(=O)N2c2cc(C)on2)c1 (stereo unspecified)	-11.8%	5.4%	?
COc1ccc(-c2ccc(-c3nc4c(c(=O)[nH]c(=O)n4Cc4ccccc4)n3C)o2)c([N+](=O)[O-])c1	28.2µM*	1.0%	nt
CC(=O)c1cccc(NC(=O)N2CCCC2C(=O)Nc2cccc(C)c2)c1 (stereo unspecified)	-6.9%	6.6%	3.8
COC(=O)N1CCC2(CCCN(C(=O)Nc3cccc(F)c3)C2)CC1	-4.1%	1.1%	nt
SMILES	HPGD inh	ALDH1A1 block	IMPase inh
CCC(C)NC(=O)CSc1ccc(Cl)cc1 (stereo unspecified)	-17.1%	1.3%	nt
O=C(COC(=O)CCS(=O)(=O)c1ccc(Cl)cc1)NCCc1ccccc1	-1.7%	3.0%	2.8
COc1cccc(Oc2ccc(N/C=C/C(=O)C(C)(C)C)cc2)c1	-26.0%	10µM*	nt
COc1ncc2nc(-c3ccc(F)cc3)c(=O)n(CCc3ccccc3)c2n1	nt	18.7%	nt
Cc1ccc(OCC(=O)NCc2ccccc2)c([N+](=O)[O-])n1	nt	-0.7%	-5.6
COCC(=O)N1CCC2(CC1)CN(Cc1ccc(C#N)cc1)C2	-7.8%	3.9%	nt
Cc1ccc(N=N/C(=C\O)C(=O)c2ccc(Cl)cc2)cc1	nt	12.6µM*	nt
Fc1ccc(/C=N/N2CCOCC2)c(F)c1	nt	1.7%	nt
Cc1ccc(SCCC(=O)NCc2ccco2)cc1	28.2µM*	-14.4%	-1.6
CCN(CC)S(=O)(=O)c1ccc(N2CCCC2)c(NS(=O)(=O)c2ccc(OC)cc2)c1	-6.3%	2.51µM*	nt
Cc1c(Br)c([N+](=O)[O-])nn1CC(=O)N(C)Cc1ccccc1	nt	3.1%	nt
O=C(c1cccs1)N1CCC(c2nc3c(nnn3Cc3ccccc3)c(=O)[nH]2)CC1	nt	?	2.8
Fc1ccccc1-n1cc(-c2ccccc2)[nH]c1=S	nt	13.7%	nt
Cc1oc2nc(SCC(=O)N3CCCCC3)nc(N)c2c1C	1.41µM*	?	nt
COC(=O)c1ccc(NC(=O)CN2CCN(c3ccc(Cl)cc3)CC2)cc1	-28.4%	22.4µM*	-2.6
COC(=O)C1=CO[C@@H](O[C@H]2OC(CO)C(O)C(O)C2O)C2C1CC(O)C2C (stereo partly specified)	-6.8%	9.5%	nt
CNC(=O)CN(Cc1ccccc1)S(=O)(=O)c1ccccc1	-3.4%	-21.7%	6.1
O=C(O)c1ccc(O)cc1O	-3.4%	-5.6%	nt
CCOc1ccc(NC(=O)CSc2nc3ccccc3c(=O)n2CCCC(=O)NCCCN2CCCC2=O)cc1	nt	7.94µM*	nt
Cc1ccc(C(CC(=O)O)C2CCOC(C)(C)C2)cc1 (stereo unspecified)	-6.9%	-2.1%	-3.5
Cc1ccc(S(=O)(=O)Cn2nnnc2C(C)N2CCN(C(=O)c3ccco3)CC2)cc1 (stereo unspecified)	-4.8%	25.1µM*	8.6
C/C(=N\OC(=O)c1c(-c2ccccc2Cl)noc1C)c1ccncc1	nt	-2.5%	nt
Cc1ccc(C(=O)COC(=O)CCC(=O)Nc2cccc(Cl)c2)cc1[N+](=O)[O-]	-11.2%	?	5.2
S=c1[nH]nc(COc2ccccc2)n1/N=C/c1ccc(Br)s1	10µM*	?	3.2
COc1ccc2c(CC(=O)NCCN3C(=O)S/C(=C\c4cccnc4)C3=O)coc2c1	nt	22.4µM*	nt
SMILES	HPGD inh	ALDH1A1 block	IMPase inh
CCN1CCN(c2nc3c(C)cccn3c(=O)c2/C=C(\C#N)S(=O)(=O)c2ccccc2)CC1	-11.6%	22.4µM*	-2.5
c1cncc(-c2nccc(-n3ccnc3)n2)c1	-7.4%	17.0%	nt
Cc1ccc(NC(=O)COC(=O)/C=C/c2cccs2)cc1	28.2µM*	11.2%	nt
CC(=O)N[C@@H](C(=O)O)C(C)(C)SN=O	-14.6%	-11.8%	3.5
COC(=O)c1c(C)oc(C)c1S(=O)(=O)NCc1ccco1	nt	-5.8%	nt
CCOc1cc(/C=C2/C(=N)N3OC(C)=CC3=NC2=O)ccc1OC(=O)c1ccco1	nt	10µM*	nt
O=C(O)c1ccc(SSc2ccc(C(=O)O)cn2)nc1	3.98µM*	?	nt
C=CCSc1nn2c(=O)c3ccccc3nc2s1	-6.7%	3.9%	0.5
O=C(Cc1ccccc1)NC(=S)Nc1ccc2oc(-c3ccccc3)nc2c1	?	22.4µM*	-12.2
